Measured values as given in PubChem BioAssay (NCI).
This is part of a sample that, as a whole, favours compounds with a hit. Of some 83,000 tested, about 20% had one in any assay.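 How to read the values: 0–100, growth inhibition (40 = 60% inhibited); 0, no net growth; -100 to 0, cell death (-40 = 40% of starting cells died; -100 = all dead).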 Unmarked numbers belong to inactive results. Activity calls are given as the source filed them. Rule for the calls: active = growth percent below 10; inactive = the rest.

Columns and labels:
Assay in all cases: NCI-60 one-dose screen, 48 h (100 = growth as untreated, 0 = no growth, -100 = all killed)
Conditions in all cases: 10 µM unless noted
SR leukemia = test system: SR leukemia
OVCAR-8 ovarian = test system: OVCAR-8 ovarian
OVCAR-5 ovarian = test system: OVCAR-5 ovarian
OVCAR-4 ovarian = test system: OVCAR-4 ovarian
SK-OV-3 ovarian = test system: SK-OV-3 ovarian
IGROV1 ovarian = test system: IGROV1 ovarian
OVCAR-3 ovarian = test system: OVCAR-3 ovarian
HS 578T breast = test system: HS 578T breast
NCI/ADR-RES ovarian = test system: NCI/ADR-RES ovarian
T-47D breast = test system: T-47D breast
BT-549 breast = test system: BT-549 breast
MDA-MB-435 melanoma = test system: MDA-MB-435 melanoma
SW-620 colon = test system: SW-620 colon
MCF7 breast = test system: MCF7 breast
HCT-116 colon = test system: HCT-116 colon
HCC-2998 colon = test system: HCC-2998 colon
KM12 colon = test system: KM12 colon

Compound	growth (SR leukemia)	growth (OVCAR-8 ovarian)	growth (OVCAR-5 ovarian)	growth (OVCAR-4 ovarian)	growth (SK-OV-3 ovarian)	growth (IGROV1 ovarian)	growth (OVCAR-3 ovarian)	growth (HS 578T breast)	growth (NCI/ADR-RES ovarian)	growth (T-47D breast)	growth (BT-549 breast)	growth (MDA-MB-435 melanoma)	growth (SW-620 colon)	growth (MCF7 breast)	growth (HCT-116 colon)	growth (HCC-2998 colon)	growth (KM12 colon)
c1ccc(CO[C@H]2CO[C@H]3[C@@H]2OC[C@@H]3Oc2ccc(Nc3ncnc4ccsc34)cc2)cc1	60.6%	81.6%	94.9%	81.8%	95.8%	70.3%	93.7%	90.5%	73.3%	38.9%	68.9%	83.9%	87.6%	64.9%	68.9%	104%	86.2%
Cc1ccc2sc3c(NCCN)nc4ccccc4c3c(=O)c2c1	-13.4% (active)	80.1%	97%	67%	88.4%	72.4%	63%	85%	80.5%	65.6%	88.1%	46.2%	-61.9% (active)	47.9%	7.89% (active)	-33% (active)	14.1%
CC1CN(C2CCCCC2)C(=S)N(c2ccccc2)C1=O (stereo not drawn)	98.7%	118%	104%	97.2%	116%	105%	112%	109%	102%	103%	108%	105%	103%	96.1%	101%	100%	97.3%
O=C(Nc1ccc(Br)cc1F)c1cc(Br)ccc1O	4.87% (active)	11.6%	25.3%	22.4%	12%	15.3%	5.37% (active)	4.22% (active)	7.36% (active)	-5.16% (active)	-6.02% (active)	3.11% (active)	8.55% (active)	6% (active)	5.39% (active)	12.4%	3.17% (active)
COc1ccc(-c2[nH]c3ccc(OC)cc3c2/C=C(\C#N)S(=O)(=O)c2ccccc2)cc1	28.1%	42.2%	63.3%	-20.8% (active)	31.9%	48.6%	-1.23% (active)	13.4%	14.3%	34.4%	46.6%	1.86% (active)	32.8%	7.23% (active)	19.4%	-19.7% (active)	10.8%
CN(C)CCS(=O)(=O)Nc1cc(-c2ccc3ncc(C#N)c(Nc4ccc(F)c(Cl)c4)c3c2)cnc1Cl	-12.5% (active)	-10.8% (active)	-43.8% (active)	-5.26% (active)	-35.1% (active)	-43.3% (active)	-59.8% (active)	-10.5% (active)	63.7%	-30.5% (active)	-60.2% (active)	-76.8% (active)	-11.1% (active)	0.35% (active)	-51.6% (active)	-83.3% (active)	-25.4% (active)
COc1ccc2nc(NC(=O)c3cccnc3Nc3ccc(S(N)(=O)=O)cc3)sc2c1	59.6%	97.1%	102%	81.7%	116%	134%	98.9%	96.7%	104%	84.6%	84.7%	91.5%	109%	110%	93.5%	114%	97.8%
O=[N+]([O-])c1ccc(Oc2nc(Nc3ccc(O[C@H]4CO[C@H]5[C@@H]4OC[C@@H]5O)c(Cl)c3)ncc2F)c(Cl)c1	10.5%	32.5%	43.2%	34.4%	9.64% (active)	-13% (active)	31.1%	-2.68% (active)	81.3%	11.9%	31.8%	10.9%	35.7%	21.2%	25%	69.3%	11.2%
COc1ccc2sc3c(NCCO)nc4ccccc4c3c(=O)c2c1	83.9%	92.1%	102%	114%	110%	113%	122%	95.4%	99.6%	88.5%	100%	106%	101%	47%	92.7%	115%	89%
NCCCNc1nc2ccccc2c2c(=O)c3cc(F)cc(F)c3sc12	-35.8% (active)	69.7%	50.9%	-62.3% (active)	83.6%	77.9%	89.7%	76.8%	84%	92.7%	93.4%	-91.2% (active)	-75.6% (active)	75.5%	53.2%	75.3%	79.1%
CN(C)CCNc1nc2ccccc2c2c(=O)c3cc(F)ccc3sc12	-23.5% (active)	40.2%	76.9%	29.9%	77.1%	49%	38.1%	47.8%	38.3%	66.1%	64.4%	1.18% (active)	-48% (active)	34.3%	-11.2% (active)	-64.5% (active)	
COc1cc(C2CC(c3ccc(SC)cc3)=NN2C(C)=O)cc(OC)c1OC (stereo not drawn)	33.8%	80.3%	100%	93.8%	89%	53.8%	21.7%	79.7%	24.4%	72.1%	36.4%	-28.5% (active)	38.5%	41.9%	41.5%	61%	39.4%
O=C(/C=C/c1cccc2ccccc12)c1ccc(NC(=O)c2ccccc2CN2C(=O)c3ccccc3C2=O)cc1	23.5%	75.4%	96.6%	58.7%	82.3%	79.1%	34.7%	66.2%	61%	71%	68.8%	6.48% (active)	33.2%	56.7%	39.3%	109%	40.6%
CCN(CC)CCNC(=O)c1cn2ncnc(Oc3ccc(NC(=O)Nc4ccc(Cl)c(C(F)(F)F)c4)cc3)c2c1C	-56.4% (active)	-42.5% (active)	-62.7% (active)	-8.97% (active)	-85.9% (active)	-53.1% (active)	-70.9% (active)	-44.4% (active)	61%	-64.3% (active)	-32.5% (active)	-81.4% (active)	-85.6% (active)	-84.4% (active)	-95.3% (active)	-95.8% (active)	-80.4% (active)
CS(=O)(=O)Nc1cc(-c2ccc3ncnc(Nc4cccc(Cl)c4F)c3c2)cnc1Cl	43.5%	60.8%	38.3%	77.2%	30.5%	-8.72% (active)	25%	-3.32% (active)	86.9%	-4.02% (active)	17.9%	46.2%	46.3%	11%	46.7%	45.3%	
CCOC(=O)c1cn2ncnc(Oc3ccc(NC(=O)NCCN(C)C)c(Cl)c3)c2c1C	-13.1% (active)	78.9%	91.6%	82.4%	94.1%	78.7%	75%	85.6%	88.7%	45.8%	77.8%	46.1%	31.5%	61.6%	36.4%	80.2%	93.3%
COc1cc2cc(Oc3ccc(NC(=O)Nc4cc(C(F)(F)F)cc(C(F)(F)F)c4)cc3)c(C)nc2cc1OCCN1CCOCC1	-34.9% (active)	17.2%	46.6%	17.9%	22.7%	33.5%	9.29% (active)	60.6%	9.17% (active)	26.1%	68.1%	22.3%	20.3%	7.15% (active)	10.3%	38.6%	
Cc1cc(C)c(-c2c(N)cc(Br)cc2Br)c(N)c1	24.9%	83.8%	84.9%	74.3%	31.7%	63.9%	65%	66.4%	54.5%	54.6%	69.6%	-25.8% (active)	48.5%	21.4%	23.5%	75.1%	40.5%
